# Values without a mark were called inactive.
# How the values were obtained:
# [1] = system: Sporothrix brasiliensis CBS 133006; assay: growth inhibition relative to untreated control; higher = more growth inhibition (more antifungal activity), active = 80 or more; extreme values may be limits of the assay; settings: 1 µM; 48 h
# Outline: (§1)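 Library compounds at a final 1 μM were incubated with yeast-form cells of the reference isolates (1 x 10^5 CFU/ml) for 48 h at 35°C in 5% CO2. Growth was judged by inverted light microscopy and measured spectrophotometrically in quadruplicate runs. Values give percent growth inhibition relative to untreated cells.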
# [2] = system: Sporothrix schenckii ATCC 32286; assay: as above; settings: 1 µM; 48 h
# Outline: as §1
Compound,growth inhibition [1] [%],growth inhibition [2] [%]
COc1cc(C(F)(F)F)nc2ccc(C)c(N)c12,6.75,14.5
O=C(N[C@H](Cc1ccccc1)C(=O)Nc1ccccc1N1CCOCC1)c1cccs1,7,7.25
O=C(c1ccc(NCCO)cc1)C1C[C@H]1c1ccc(Cl)cc1 (stereo partly drawn),2,8.5
O=C(Nc1nc(-c2ccccn2)cs1)C1CC1c1ccccc1F (stereo not drawn),9.5,34.2
CN1CCN(CCCOc2ncc(Nc3ncc(-c4ccc(C(F)(F)F)c(F)c4)nc3C(N)=O)cn2)CC1,12.5,0
Cc1ccc2oc(-c3cc(NC(=O)Cc4ccccc4)ccc3Cl)nc2c1,14.5,11.2
COc1cc(C2=NCCN2)ccc1-c1cn(-c2cccc(C3=NCCN3)c2)nn1,14,1.25
Nc1ncnc2c1c(-c1cnc3ccccc3c1)nn2CC1CCNCC1,13.2,15.5
O=C(Nc1ccc(N2CCNCC2)nc1)c1oc(-c2ccccc2)nc1C(F)(F)F,15.2,13.5
COc1cccn2c(C(=O)N3CCCCC3)c(C(F)(F)F)nc12,8.75,5
COc1ccc(N(CCc2cccc(C)n2)C(=O)C2CCCCC2)cc1,5.75,0
C[C@H](C(N)=O)N1CCCC[C@@H]1c1ccc(OCc2cccc(F)c2)cc1,0,2
Nc1nc2cc(-c3cncc(Oc4ccc(F)cc4)c3)ccc2[nH]1,8.5,18.5
COC(=O)c1cccc2oc(-c3cccc(OC)c3NC(=O)c3cc(-c4ccccc4)on3)nc12,7.5,0
O=C1N(Cc2cc3ccccc3s2)CC2CN(Cc3ccccc3)CCN12 (stereo not drawn),22,4.5
CC(C)n1ncc2c(C(=O)NCC(c3cccs3)N3CCOCC3)cc(-c3ccccc3)nc21 (stereo not drawn),2,12.8
Cc1cccc(Cn2ccc(NC(=O)c3ccc4c(c3)OCO4)n2)c1,7.5,7.25

Compound,growth inhibition [1] [%],growth inhibition [2] [%]
O=C(Nc1ccc(N2CCNCC2)cc1)c1ccn2ncc(-c3cccc(Cl)c3)c2n1,12,14.5
CC1=Nc2ccc(Cl)cc2C(c2ccccc2)N1CCNC(=O)CN(C)C (stereo not drawn),22.8,0
Cc1nnc(NC(=O)c2cn(-c3ccccc3)nc2-c2ccccc2C)o1,1.5,22.8
COc1cc(CN2CCC3(C=Cc4ccccc43)CC2)cc2c1OCO2,4.25,3.25
CC(=O)NCC1CN(c2ccc(-c3ccc(CNCc4cn[nH]n4)cc3)c(F)c2)C(=O)O1 (stereo not drawn),15.5,0
CNC(=O)C1Cc2ccccc2N1C(=O)Cc1ccc(F)cc1 (stereo not drawn),32.2,3.25
O=C(c1ccco1)N(CCCn1ccnc1)c1nc2c(Cl)cccc2s1,6,10.2
COc1cc(C2=NCCN2)cc2cc(-c3ccc(C4=NCCN4)cc3)oc12,17,4.25
c1cc(C2=NCCN2)cc(-c2cc(-c3ccc(C4=NCCN4)cc3)no2)c1,5.5,0
Cc1cc(C(=O)Nc2ccc(-c3ccccc3)cc2)no1,1.75,17
O=C(C1CCCCC1)N1CC(=O)N2CCc3ccccc3C2C1 (stereo not drawn),2.25,10.2
Cc1cc(C)cc(COc2ccc3c(C)c(CCC(=O)O)c(=O)oc3c2C)c1,3.75,1.5
COc1ccc(CN2CCOc3ccc(C(C)(O)CN(C)C)cc3C2)cc1C (stereo not drawn),1.25,16
Cc1ccccc1CN1CCC(O)(c2ccc(Cl)c(C(F)(F)F)c2)CC1,0,0
COc1ccc(OC(C)C(=O)Nc2ccc(Cl)cc2C)cc1 (stereo not drawn),10.5,11.2
O=C(CN1CCOCC1)Nc1ccc2ncnc(Nc3ccc(OCc4cccc(F)c4)c(Cl)c3)c2c1,8.25,15.8
CNc1snc(C)c1C(=O)NCCOc1ccc(OC)cc1,12.2,7.5

# From the supplement of paper PMC7556523
